# High-throughput results: PubChem BioAssay, National Center for Advancing Translational Sciences (NCATS)
# LASV entry inh – qHTS for Inhibitors of binding or entry into cells for Lassa Virus; Lassa virus pseudotype entry inhibition, cell reporter; Potency, µM (highest dose often 37.9 µM), for the others: top-dose activity change, negative = inhibition, most hits filed as inhibitors; 1.2% of 300,000 active; AID 540256, 2011; calls by dose curve; tested in HEK293 cells; note: potency is the fitted concentration of half-maximal effect; % is set by controls: 0 for no effect and ±100 for the full control effect; nearly all actives have a fitted effect of over 50% in size
# CHX counter – Cycloheximide Counterscreen for Small Molecule Inhibitors of Shiga Toxin; 12% of 300,000 active; cell reporter, cycloheximide protein synthesis inhibition counterscreen; max response, %; in the data active = max response mostly above about 13%, no sharp cut-off; inactive = mostly below about 14%; note: read at 38.3 µM for the half of the compounds with a filed dose; 0% is about no effect
# Marburg entry inh – qHTS for inhibitors of binding or entry into cells for Marburg Virus; Marburg virus pseudotyped entry inhibition, cell reporter; Potency, µM (top dose mostly 37.8 µM), inactives show at the highest dose activity change, negative = inhibition, usual class: inhibitors; 1.8% of 300,000 active; calls by dose curve; tested in HEK293 cells; note: potency is the fitted concentration of half-maximal effect; % is set by controls: 0 for no effect and ±100 for the full control effect
# Pf growth 48h – Primary qHTS for delayed death inhibitors of the malarial parasite plastid, 48 hour incubation. Potency, µM (top dose mostly 28.7 µM), inactives show top-dose activity change, negative = inhibition, actives largely listed as inhibitors. 5.9% of 310,000 active. P. falciparum luciferase growth in erythrocytes, 48 h; note: potency is the fitted concentration of half-maximal effect; % is set by controls: 0 for no effect and ±100 for the full control effect
#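 Compounds are pin-transferred into medium, infected erythrocytes (2% hematocrit, 0.1% parasitemia final) are added, and plates sit one parasite generation at 37 C in 5% CO2. Detection reagent is then added and luminescence measured.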
# Pf growth 96h – Primary qHTS for delayed death inhibitors of the malarial parasite plastid, 96 hour incubation. P. falciparum luciferase reporter growth, 96 h. Potency, µM (doses to about 28.7 µM), for the others: at the highest dose activity change, negative = inhibition, hits mostly inhibitors. 6.9% of 320,000 active. AID 504834, 2011; note: potency is the fitted concentration of half-maximal effect; % is set by controls: 0 for no effect and ±100 for the full control effect
#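 P. falciparum expressing integrated firefly luciferase grown in erythrocytes (2% hematocrit, 0.05% parasitemia final) with compounds for 96 hours at 37 C, 5% CO2. Growth inhibition read as loss of luminescence after adding luciferase detection reagent.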
# Shiga toxin inh – A qHTS for Small Molecule Inhibitors of Shiga Toxin. 9.2% of 290,000 active. inhibition, % at 38.7 µM. AID 2315, 2010. Vero cells, Shiga toxin protein synthesis inhibition reporter; in the data active = inhibition mostly above about 28%, no sharp cut-off; inactive = mostly below about 43%; note: 0% is about no effect
# * hit, by the source's call; i = inactive; ? = inconclusive; . = not tested or not shown; [ ] = remark or other dose. Most compounds without a hit are left out; they make up all but 19% or so of the library. Unless noted, calls come from the whole dose curve; as a rule, active = well fitted inhibition curve with a large enough effect; inconclusive = small, poorly fitted or top-dose-only effect, or another doubt; inactive = no such curve, though single readings can be large or run the other way.
SMILES,LASV entry inh,CHX counter,Marburg entry inh,Pf growth 48h,Pf growth 96h,Shiga toxin inh
CCCCC(=O)Nc1ccc2c(c1)nc(CCNC(=O)c1ccco1)n2C,.,15*,.,-1%,-21%,15
Cc1ccc(Cl)cc1NC(=O)C(Cc1ccccc1)N1C(=O)C2C3CCC(C3)C2C1=O (centres undefined),2%,10,?,-21%,17%,2
CCCCCCSc1cccc(-c2nc3ccc(Cl)cn3c2NCc2ccccc2)c1,.,.,.,7.4µM*,?,.
Cc1cccc(NNC(=O)C2CCC2)c1,.,-4,.,0%,21%,-8
C=CCN1C(=O)S/C(=C\c2ccc(N3CCOCC3)cc2C)C1=O,8%,35*,?,127%,.,58
Cc1cccc(C(=O)NC(Oc2ccccc2)C(Cl)(Cl)Cl)c1 (centres undefined),-29%,-1,?,?,7.4µM*,-3
Cc1ccc(C)c(NC(=O)CSc2n[nH]c(-c3ccncc3)n2)c1,15%,-2,10%[46.1 µM],-6%,.,-4
N#Cc1ccc(-c2ccc(OCC3CNC(=O)O3)cc2)cc1 (centres undefined),?,47*,4%,35%,0%,65*
Cn1c(NCc2ccco2)nc2c1c(=O)n(Cc1ccc(Cl)cc1Cl)c(=O)n2C,1%,-2,?,-24%,.,-4
Cc1ccnc(NC(=O)c2ccccc2NC(=O)c2ccc(Cl)cc2Cl)c1,.,2,.,?,-107%,4
Cc1ccc(Sc2ccc(C(=O)N3CCOCC3)cc2[N+](=O)[O-])cc1,.,-3,.,.,-9%,-5
COc1ncccc1-c1nnn(-c2ccc(Cl)nc2)n1,.,20*,.,102%,141%,42
Cc1ccc(C(=O)C2=C(O)C(=O)N(Cc3cccnc3)C2c2ccc(N(C)C)cc2)o1 (centres undefined),2%,-4,7%,8%,-22%,-4
c1ccc(COC[C@H]2CO2)cc1,.,-8,.,.,.,-15
O=C(NCc1cccnc1)c1ccccn1,-4%,-2,3%,-1%,.,-2
Cc1cccc(NC(=S)NN(Cc2ccccc2)c2ccccc2)c1C,-18%,3,-4%,.,4.1µM*,12
COc1cccc(-c2csc(NC(=O)Oc3ccccc3)n2)c1,8%,48*,17%,40%,108%,137*
CN(C)c1ccc(C(=S)N2CCN(C(=S)Nc3cccc4ccccc34)CC2)cc1,-24%,-1,-15%,16%,i[5.75 µM],1
CCOC(=O)c1c(C)[nH]c(C)c1S(=O)(=O)NCC(=O)NCc1ccccc1Cl,1%[46.1 µM],.,.,.,.,.
CN1C(C(=O)Nc2ccc(F)cc2F)=CC(c2ccc3c(c2)OCO3)=NS1(=O)=O,-3%[46.1 µM],.,8%[46.1 µM],.,.,.
CN1CCN(S(=O)(=O)c2ccc(NC(=O)Nc3cccc(Cl)c3)cc2)CC1,?,16*,?,2.9µM*,2%,11
CCC1(c2ccccc2)NC(=O)N(CC(=O)Nc2cc(S(=O)(=O)N3CCOCC3)ccc2OC(C)C)C1=O (centres undefined),-2%,.,2%,12µM*,?,.
O=C(CSc1nc(Cc2ccccc2)nc2ccccc12)c1ccc2c(c1)OCCO2,-8%,1,?,9.3µM*,?,24
CCN(CC)S(=O)(=O)c1ccc(NC(=O)CN(c2ccc(OC)cc2OC)S(C)(=O)=O)cc1,-19%,-4,?,9.3µM*,-25%,7
O=C(CN1CC(=O)Oc2ccccc21)NCc1ccco1,-28%,3,-25%,7%,6%,-5
SMILES,LASV entry inh,CHX counter,Marburg entry inh,Pf growth 48h,Pf growth 96h,Shiga toxin inh
Cc1nccn1Cc1cccc2ccccc12,-9%,-2,4%,8%,.,-19
CCOc1ccccc1N(CC(=O)Nc1ccccc1)S(=O)(=O)c1ccccc1,.,-2,.,?,12µM*,-1
CC1=C(C(=O)OCc2ccc3c(c2)OCO3)C(c2ccc(Cl)cc2)NC(=O)N1 (centres undefined),?,-6,2.1µM*,.,-18%,-16
O=C1CCNc2ccc(-c3ccccc3)cc21,2%,38*,2%,60%,-6%,75*
CCN1CCCCC(=N/O)/C(=N/O)CCCC1,.,-5,.,7%,64%,-8
O=C(C(=C1N(Cc2ccc(Cl)nc2)CCN1Cc1ccc(Cl)nc1)[N+](=O)[O-])C(Cl)Cl,.,8,.,.,-1%,-8
COc1ccc(NC(=O)CSc2nc3sc4c(c3c(=O)n2-c2ccc(OC)cc2)CCN(C)C4)cc1,.,11,.,?,?,34
COc1ccc(C2=C(C)C(=O)N(Cc3ccc(C(=O)Nc4ccc(C)c(C)c4)cc3)S2(=O)=O)cc1,-18%[46.1 µM],.,.,.,.,.
Cc1ccc(-c2nn(CCC(N)=O)c(=O)c3ccccc23)cc1,-1%[46.1 µM],-3,?,3%,?,-17
CCOc1ccc(OCC(=O)Nc2cc3c(cc2C(=O)O)OCCCO3)cc1,29%[46.1 µM],-3,-16%[46.1 µM],7%,18%,-5
Cc1ccc2cc(NC(=O)c3ccccc3)ccc2n1,.,47*,.,125%,289%,67*
O=c1c(C=NCc2cccnc2)c(C(F)(F)F)[nH]n1-c1nc2ccccc2s1,?,-3,?,-10%,16%,1
Cc1cc(COc2ccccc2O)on1,11%,-1,3%,.,15%,-10
COc1c(Cl)ccc(Cl)c1C(=O)NCc1ccco1,-24%,10,7%[46.1 µM],1%,-12%,-15
CC(=O)Nc1sc2c(c1-c1nc3ccccc3s1)CCN(C(C)C)C2,.,-1,.,3.7µM*,4.1µM*,-2
Cc1nc2c(sc3nc4c(cc32)COC(C)(C)C4)c(=O)n1CC(=O)NCc1ccco1,0%,24*,?,125%,?,39*
CCc1ccc(S(=O)(=O)c2nnn3c2nc(N2CCCC(C)C2)c2cc(Cl)ccc23)cc1 (centres undefined),.,.,21%[46.1 µM],.,.,.
COc1ccc(/C=C(\NC(=O)c2cccs2)C(=O)NC(C)(C)C)cc1OC,.,-1,.,19%,0%,-7
OCCN1CCN(CC(O)COC(c2ccc(F)cc2)c2ccc(F)cc2)CC1 (centres undefined),?,-6,2µM*,-34%,-29%,-8
Cc1nn(-c2ccccc2)c(C)c1NC(=O)COC(=O)c1ccc(Cl)c(N)c1,28%,.,?,1%,7%,.
